Screens (PubChem)
Many of the other results were omitted from the sample, so hits are more common in it than they were.
CHX counter = counter-screen for Shiga toxin inhibitors: cycloheximide protein synthesis inhibition; cell reporter, cycloheximide protein synthesis inhibition counterscreen; max response, %; actives 12% (n = 300,000); AID 2314; in the data active = max response mostly above about 13%, no sharp cut-off; inactive = mostly below about 14%; also: read at 38.3 µM for the half of the compounds with a filed dose
Shiga toxin inh = blocks Shiga toxin action in Vero cells | Vero cells, Shiga toxin protein synthesis inhibition reporter | inhibition, % at 38.7 µM | actives 9.2% (n = 290,000); in the data active = inhibition mostly above about 28%, no sharp cut-off; inactive = mostly below about 43%
AMA1 RON2 block = inhibitors of Plasmodium falciparum AMA1-RON2 interaction. actives 0.2% (n = 360,000). Potency, µM (top dose mostly 58.2 µM), most hits filed as inhibitors. AlphaScreen AMA1-biotinylated RON2 peptide binding. AID 720542; active = well fitted inhibition curve with a large enough effect; inconclusive = small, poorly fitted or top-dose-only effect; inactive = no such curve, though single readings can be large or run the other way; also: nearly all actives have a fitted effect of over 45% in size
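AMA1 (3D7) with his tag at 25 nM final met compounds first, then biotinylated RON2 peptide at 25 nM; detection used donor plus acceptor beads, 10 µg/mL apiece, read by AlphaScreen after 30 min at room temperature.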
MARV entry inh = blocks Marburg virus binding to or entry into cells | Marburg virus pseudotyped entry inhibition, cell reporter | Potency, µM (series often up to 37.8 µM), hits mostly inhibitors | actives 1.8% (n = 300,000) | AID 540276; calls by dose curve; tested in HEK293 cells
Lassa entry inh = inhibitors of Lassa virus binding or cell entry; Lassa virus pseudotype entry inhibition, cell reporter; Potency, µM (doses to about 37.9 µM), actives largely listed as inhibitors; actives 1.2% (n = 300,000); calls by dose curve; tested in HEK293 cells; also: nearly all actives have a fitted effect of over 50% in size
A number is an active result; . = inactive; ? = inconclusive; / = no result shown.

SMILES	CHX counter	Shiga toxin inh	AMA1 RON2 block	MARV entry inh	Lassa entry inh
COC(=O)c1sccc1NC(=O)Nc1ccc(OC)c(OC)c1	.	.	.	/	/
O=C(N/N=C/c1ccc(OC(=O)c2cccs2)cc1)c1cccc(F)c1	47	.	.	.	.
Cc1ccc(CNc2nc3ccc(Cl)cc3n3nnnc23)cc1	/	/	/	.	.
Cc1ccc(C2=NN(C(=O)CCl)C(c3cccs3)C2)o1 (stereo unspecified)	23	.	.	?	?
c1ccc(CCNc2nc(-c3ccccn3)cs2)cc1	40	86	.	.	?
Cc1ccc(NC(=O)COC(=O)/C=C/c2cccs2)cc1	.	.	.	.	.
COc1ccccc1N1CC(C(=O)Nc2nnc(SCc3ccccn3)s2)CC1=O (stereo unspecified)	.	.	.	?	.
Cc1c([C@@H](Nc2ccccn2)c2ccccc2)c(=O)n(-c2ccccc2)n1C	/	/	/	.	/
O=C(c1cnccn1)N1CCc2c([nH]c3ccccc23)C1c1cccc(Cl)c1 (stereo unspecified)	11.6	27.2	?	/	/
COc1cc2c(cc1NC(=O)c1cccnc1)oc1ccccc12	29	.	.	.	?
CCc1nc(SCC(=O)N2c3ccccc3CC2C)c2c(C)c(C)sc2n1 (stereo unspecified)	.	.	.	0.92µM	1.5µM
CS(=O)(=O)NCc1ccc(C(=O)NCCOc2ccccc2)cc1	50	63	.	?	.
CCCNc1ccc(-c2nc(-c3ccncc3)no2)cc1[N+](=O)[O-]	/	/	/	.	.
O=C(NCc1cccc(C(F)(F)F)c1)c1csc(COCCO)n1	/	/	.	/	/
O=C(c1ccco1)c1cn(CC(=O)N2CCCCCC2)c2ccccc12	.	.	.	.	.
COc1ccc(N(C)S(=O)(=O)c2ccc(C)cc2)c([N+](=O)[O-])c1	.	.	.	.	12.6µM
Cc1cc(C)cc(-n2ccnc(NCc3ccc(F)cc3)c2=O)c1	/	/	/	/	.
O=[N+]([O-])c1cc(C(F)(F)F)ccc1NCCc1c[nH]c2ccc(O)cc12	.	.	.	.	.
Cc1ccc2onc(CC(=O)Nc3cc(F)ccc3F)c2c1	/	/	/	/	.
CC(=O)Nc1ccc(-c2csc(Nc3cccc(C)n3)n2)cc1	49.6	73.5	.	.	?
Cc1ccc2c(c1)C(c1ccc(F)cc1)N(C(=O)C(C)C)CC(=O)N2 (stereo unspecified)	/	/	/	.	.
O=C(NCCCN1CCCC1=O)c1ccc(NS(=O)(=O)c2cccc([N+](=O)[O-])c2)cc1	/	/	.	.	.
Cc1ccc2oc(C(=O)Nc3c(C(=O)Nc4cccc(Cl)c4)oc4ccccc34)cc(=O)c2c1	/	/	/	.	.
COc1ccc(CNC(=O)C2CCN(C(=O)c3ccc(-c4ccccc4)cc3)CC2)cc1	.	.	.	?	2.5µM
O=C(Cn1ncc(N2CCOCC2)c(Cl)c1=O)c1ccc(Cl)cc1	.	.	.	?	?
SMILES	CHX counter	Shiga toxin inh	AMA1 RON2 block	MARV entry inh	Lassa entry inh
O=C(C1CCC1)N1CCc2cc(S(=O)(=O)NCc3ccco3)ccc21	35	.	.	?	.
COc1cc(/C=C2\CC/C(=C\c3cc(OC)c(OC)c(OC)c3)C2=O)cc(OC)c1OC	.	.	.	?	.
Cc1ccccc1NC1=C(Cl)C(=O)N(C2CCCCC2)C1=O	13	.	.	.	.
COc1cccc(CNC(=O)CN2N=C(c3ccc(C)cc3)CCC2=O)c1	/	/	/	/	.
COc1ccc2oc(=O)cc(CN3CCN(Cc4ccc(OC)c(OC)c4OC)CC3)c2c1	.	.	.	/	/
COc1ccc(S(=O)(=O)N2CCCCCC2)cc1NC(=O)CN1C(=O)CNC1=O	/	/	.	.	.
CCN(CC)c1ccc(NC(=O)CSc2nnc(C)c(=O)[nH]2)cc1	/	/	/	?	.
O=c1ccnc(NCCc2ccccc2)[nH]1	29	.	.	.	.
NNc1nc2c(-c3ccc(F)cc3)nnn2c2ccccc12	50.7	129.9	.	.	.
CCCCCC(=O)N/N=C/c1ccc(N(C)C)cc1	17.8	.	.	?	.
CNc1ccc(Br)cc(C(=O)/C=C/c2cccc(OC)c2)c1=O	13	.	.	?	?
CSc1nnc(-c2ccccc2N=Cc2c(C)[nH]n(-c3ccc4ccccc4c3)c2=O)c(=O)[nH]1	33.3	.	.	.	.
O=C(NCC1CCCO1)c1cccc(Oc2ccc([N+](=O)[O-])cc2)c1 (stereo unspecified)	24	50	.	.	.
O=C(N/N=C/c1ccc[nH]1)c1ccccc1OCc1ccccc1Cl	15	.	.	.	.
Cc1cc(N)c2ccccc2[n+]1CCCCCCCCCC[n+]1c(C)cc(N)c2ccccc21	/	/	/	10µM	?
O=C(Nc1ccc2c(c1)CCC2)c1ccccc1Br	33.5	62.8	.	?	?
CCc1cc(CNC(=O)c2ccc3nc(Cc4ccc(OC)c(OC)c4)oc3c2)on1	.	.	.	/	/
Cc1csc(Nc2ccccc2)[n+]1-c1ccccc1	.	.	?	.	?
